In PubChem BioAssay (EPA / NIEHS):
Active and inactive are the calls of the source. How the source made its calls: active means hit-call score of the fitted dose curve at least 0.9, where 1 is the maximum; inactive means score below 0.9.

molecular target: Heat shock factor protein 1 (Homo sapiens) (UniProt Q00613); assay: ATG_HSE_CIS: Attagene CIS-FACTORIAL HepG2 Assay for human Heat Shock Transcription Factor 1 (HSE) (AID 2282953); settings: HepG2 HSE cis-reporter, Attagene RNA transcription; actives raise or lower the signal
Sequence (Q00613 whole entry, looked up): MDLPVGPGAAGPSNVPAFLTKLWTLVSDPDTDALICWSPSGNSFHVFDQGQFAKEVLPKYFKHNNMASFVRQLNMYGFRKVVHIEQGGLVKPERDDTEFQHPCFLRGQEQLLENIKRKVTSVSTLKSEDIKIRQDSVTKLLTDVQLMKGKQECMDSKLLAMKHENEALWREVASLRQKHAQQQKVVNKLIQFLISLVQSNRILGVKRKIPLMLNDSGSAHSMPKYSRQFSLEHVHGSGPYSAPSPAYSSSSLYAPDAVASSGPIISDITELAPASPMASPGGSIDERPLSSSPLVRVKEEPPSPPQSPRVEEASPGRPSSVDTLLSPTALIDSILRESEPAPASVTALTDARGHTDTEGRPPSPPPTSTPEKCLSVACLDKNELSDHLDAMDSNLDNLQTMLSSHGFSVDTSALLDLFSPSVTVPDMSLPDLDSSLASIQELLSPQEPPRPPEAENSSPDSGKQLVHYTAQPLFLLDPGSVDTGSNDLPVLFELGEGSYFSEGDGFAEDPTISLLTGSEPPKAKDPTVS
Method: ATG_CIS is a cell-based, multiplexed-readout assay that uses HepG2, a human liver cell line, with measurements taken at 24 hours after chemical dosing in a 24-well plate.ATG_HSE_CIS is one of 52 assay component(s) measured or calculated from the ATG_CIS assay. It is designed to make measurements of mRNA induction, a form of inducible reporter, as detected with fluorescence intensity signals by Reverse transcription polymerase chain reaction (RT-PCR) and Capillary electrophoresis technology.Data from the assay component ATG_HSE_CIS was analyzed into 1 assay endpoint. This assay endpoint, ATG_HSE_CIS, was analyzed with bidirectional fitting relative to DMSO as the negative control and baseline of activity. Using a type of inducible reporter, measures of mRNA for gain or loss-of-signal activity can be used to understand the reporter gene at the transcription factor-level as they relate to the gene HSF1. Furthermore, this assay endpoint can be referred to as a primary readout, because this assay has produced multiple assay endpoints where this one serves a reporter gene function. To generalize the intended target to other relatable targets, this assay endpoint is annotated to the dna binding intended target family, where the subfamily is heat shock protein.
Human liver HepG2 cells are transiently transfected with multiple reporter transcription units (MRTUs) in 6-well plates using FuGene 6 reagent (Roche; 3 ml FuGene/1 mg DNA). The MRTU constructs are regulated by a cis-regulating element (promoter). […] A major difference between the CIS and TRANS system is that in CIS activities of endogenous TFs are measured, whereas the TRANS assay evaluates changes in activities of exogenous, chimeric NR-Gal4 proteins. […] At the end of 24 hour incubation, total RNA was isolated using TriZol reagent (Invitrogen). The isolated RNA is then reverse-transcribed using oligo(dT) primer and Mo-MLV reverse transcriptase (Invitrogen) with DNAse I (Ambion) treatment for 30 min. The one-tenth of the produced cDNA was amplified by PCR using Taq DNA polymerase (Invitrogen) and two reporter sequence-specific primers. The PCR products were fluorescently labeled by primer extension with 6-arboxyfluorescein (6-FAM) 5'-labeled reporter sequence-specific primer (2 min at 95 C, 20 s at 68 C and 10 min at 72 C) and these products were digested with 5U of HpaI (New England Biolabs) for 2h at 37 C. The fragments were purified using Qiaquick PCR columns (Qiagen), analyzed on an ABI 3130xL genetic analyzer (Applied Biosystems) with peak positions identified by using a set of X-rhodamine (ROX)-labeled MapMarker1000 molecular weight standards (BioVentures). The raw capillary electrophoresis data was processed using Attagraph software (Attagene).

outcome, inactive:
C=COCCCC, Cn1c([N+](=O)[O-])cnc1COC(N)=O, CCO[Si](C)(OCC)OCC, COC(=O)c1cc(Cl)ccc1[N+](=O)[O-], CCCC(C)CCC(C)=O (stereo not given), NC(=O)c1ccccc1O, C=C1[C@H]2CC[C@@H]3[C@H]2C(C)(C)CCC[C@]13C, CC(C)CC(O)Cc1ccccc1 (stereo not given), CCCCCc1ccc(Cl)cc1, CCOC(=O)CC, CCN(CCO)c1cccc(C)c1, CCCCCCCCc1ccc(Nc2ccc(CCCCCCCC)cc2)cc1, CCCCCCCCCCCCCCCCCC#N, Clc1nc2ccccc2s1, CC=C1CC2C=CC1C2 (stereo not given), NC(=O)NNC(N)=O, CCOc1nc(F)cc2nc(S(=O)(=O)Nc3c(Cl)cccc3C(=O)OC)nn12, Cc1cccc(OCCOc2cccc(C)c2)c1, CCC(C)C=O (stereo not given), CC/C=C\CCOC(=O)CCCCC, Cc1cnc(NC(=O)C2=C(O)c3ccccc3S(=O)(=O)N2C)s1, Cc1ccc(N)c([N+](=O)[O-])c1, CC(C)c1ccc2cc(C(C)C)ccc2c1, O=C1CC2CC1C1CCCC21 (stereo not given), COC(=O)c1sccc1S(N)(=O)=O, Nc1ccc(N=Nc2ccccc2)c(N)n1, C=C(C)C(=O)OCC(C)C, OCCNCc1ccccc1, CC(CC=O)CCCC(C)(C)O (stereo not given), OC1CCCCCCCCCCC1, C=CCOCC(O)CCl (stereo not given), O=S(=O)(Oc1ccc(Cl)cc1Cl)c1ccccc1, Cc1ccccc1C, CC(C)COC(=O)C=Cc1ccccc1, CCCCCCCCCCCCCCCC[n+]1ccccc1, Cc1ccc(N/N=c2\c(=O)cc/c(=N/Nc3ccc(S(=O)(=O)O)cc3)c2=O)c(C)c1, COC(=O)c1ccc2cc(C(=O)OC)ccc2c1

AC50, active:
CN(C)c1ccc(C(=N)c2ccc(N(C)C)cc2)cc1 29.4 µM, CCOC(=O)c1ccccc1C(=C1C=C(Br)C(=O)C(Br)=C1)c1cc(Br)c(O)c(Br)c1 20.6 µM, c1cc(C(c2ccc(OCC3CO3)cc2)C(c2ccc(OCC3CO3)cc2)c2ccc(OCC3CO3)cc2)ccc1OCC1CO1 (stereo not given) 56.5 µM
